Holding throughout (experiment): qHTS profiling for inhibitors of Plasmodium falciparum proliferation (AID 504749); note: nearly all actives have a fitted effect of over 60% in size
What all share (conditions): P. falciparum in erythrocytes, SYBR Green DNA, 72 h; series mostly up to 28.7 µM

Assay [1] deals with CP192. An outline of the steps:
(§1)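 P. falciparum-infected erythrocytes (0.3% parasitemia, 2.5% hematocrit final) were exposed to compounds for 72 h at 37 C in 5% CO2, then lysed with SYBR Green buffer overnight at room temperature; parasite DNA fluorescence was normalized to artemisinin and DMSO controls.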

For assay [2], the system named is CP194. An outline of the steps: as §1
Assay [3] relates to CP201. An outline of the steps:
as §1

Assay [4] deals with CP203. An outline of the steps: as §1
The subject of assay [5] is CP211. An outline of the steps:
as §1

Assay [6] concerns CP215. An outline of the steps:
as §1

Assay [7] deals with CP217. An outline of the steps:
as §1

Assay [8] concerns CP237. An outline of the steps:
as §1

Assay [9] deals with CP238. An outline of the steps: as §1
In assay [10] the test system is CP247. An outline of the steps: as §1

Molecules are shown by their SMILES. Results filed as inconclusive are left out. Some compounds were tested as several samples or in several runs, with calls that do not always agree. The source made the active and inactive calls. Calls come from the whole dose curve; as a rule, active = well fitted inhibition curve with a large enough effect; inconclusive = small, poorly fitted or top-dose-only effect; inactive = flat fitted curve, though single readings scatter.
Potency is the fitted concentration of half-maximal effect.

With `CCC1(CC)C(=O)NC(=O)N(C)C1=O`, the Potency entry in assay [1], in assay [2], in assay [3], in assay [4], in assay [5] and in [6] was “inactive” in each case. The Potency result in assay [7], in assay [8], in assay [9] and in assay [10] was “inactive” in each case.

As for `O=C(CS(=O)C(c1ccccc1)c1ccccc1)NO` (centres undefined), the Potency result in assay [1], in assay [2], in assay [3], in assay [4], in assay [5] and in assay [6] was “inactive” throughout. Further, the Potency result in assay [7], in [8], in assay [9] and in assay [10] was “inactive” throughout.

On to `CCON=O`, for which the Potency result in assay [1], in assay [2], in assay [3], in assay [4], in [5] and in assay [6] was “inactive” each time. For the same compound, the Potency result in [7], in [8], in assay [9] and in assay [10] was “inactive” in each case.

For the compound `CC(N)Cc1ccc(O)cc1` (centres undefined), the Potency entry in assay [1], in [2], in assay [3], in assay [4], in [5] and in assay [6] was “inactive” each time. The Potency result in [7], in assay [8], in [9] and in assay [10] was “inactive” in each case.

On to `CCC1(c2ccccc2)C(=O)NC(=O)N(C(=O)c2ccccc2)C1=O` (centres undefined), for which the Potency result in [1], in assay [2], in [3], in assay [4], in assay [5] and in assay [6] was “inactive” in each case. Moreover, the Potency entry in assay [7], in [8] and in assay [9] was “inactive” throughout.

As to `COc1ccc(OC)c(C(O)C(C)N)c1` (centres undefined), the Potency result in assay [1], in assay [2], in [3], in [4], in assay [5] and in assay [6] was “inactive” throughout. Also, the Potency result in assay [7], in assay [8], in assay [9] and in [10] was “inactive” throughout.

Regarding `C#CC(C)(O)CC` (centres undefined), the Potency entry in assay [1], in assay [2], in assay [3], in assay [4], in assay [5] and in assay [6] was “inactive” throughout. Further, the Potency entry in assay [7], in [8], in [9] and in assay [10] was “inactive” each time.

`O=C1CCCCC1CN1CCCCC1` (centres undefined): the Potency entry in assay [1], in assay [2], in assay [3], in assay [4], in assay [5] and in [6] was “inactive” in each case. Moreover, the Potency result in assay [7], in assay [8], in [9] and in [10] was “inactive” in each case.

Turning to `CCCCCCCCCC(=O)O[C@H]1CC[C@H]2[C@@H]3CCC4=CC(=O)CC[C@]4(C)[C@H]3CC[C@]12C`, the Potency result in assay [1], in assay [2], in assay [3], in assay [4], in [5] and in assay [6] was “inactive” each time. For the same compound, the Potency entry in assay [7], in [8], in assay [9] and in [10] was “inactive” each time.

As to `O=C1CCO1`, the Potency result in assay [1], in [2], in [3], in [4], in assay [5] and in [6] was “inactive” throughout. The Potency entry in [7], in [8], in [9] and in assay [10] was “inactive” each time.

Take `O=C(OCCN1CCCCC1)C(O)(c1ccccc1)c1ccccc1`: the Potency entry in assay [1], in assay [2], in [3], in [4], in assay [5] and in assay [6] was “inactive” in each case. Also, the Potency result in assay [7], in [8], in [9] and in [10] was “inactive” in each case.

On to `O=S(=O)(O)c1cc(O)ccc1O`, for which the Potency entry in [1], in [2], in [3], in [4], in assay [5] and in assay [6] was “inactive” throughout. Besides, the Potency entry in assay [7], in [8], in [9] and in [10] was “inactive” throughout.

Turning to `O=P(O)(O)C(Cl)(Cl)P(=O)(O)O`, the Potency result in [1], in assay [2], in assay [3], in assay [4], in [5] and in assay [6] was “inactive” throughout. Further, the Potency result in assay [7], in [8], in assay [9] and in [10] was “inactive” each time.

`CC(C)(C)c1cc(O)ccc1O`: the Potency entry in [1] and in assay [3] was “inactive” each time. Further, the Potency was 16.9 µM (active) and inactive in assay [2]; 15.1 µM (active) in assay [4]; 12 µM (active) and inactive in [5]; 10.7 µM (active) in assay [6]; 8.91 µM (active) in assay [7]; 6.31 µM (active) in [8]. The figures for the Potency in [9] and in [10] were 10 µM (active) and 4.47 µM (active), respectively.

`N#CC1(N2CCCCC2)CCCCC1`: the Potency result in assay [1], in [2], in assay [3], in [4], in assay [5] and in assay [6] was “inactive” throughout. Further, the Potency entry in assay [7], in [8], in [9] and in [10] was “inactive” throughout.

For the compound `CC(C)Nc1ccc(Nc2ccccc2)cc1`, the Potency in assay [1] was 5.36 µM (active); in [2], 3.38 µM (active); in assay [3], 4.78 µM (active); in assay [4] it was 8.49 µM (active); in assay [5], 3.79 µM (active); in assay [6], 4.26 µM (active). For the same compound, the Potency was 5.01 µM (active) in [7], 7.94 µM (active) in [8], 10 µM (active) in assay [9] and 4.47 µM (active) in [10].

Consider `S=C=S`, for which the Potency result in assay [1], in assay [2], in assay [3], in assay [4], in [5] and in assay [6] was “inactive” throughout. Besides, the Potency entry in assay [7], in assay [8], in assay [9] and in [10] was “inactive” throughout.

For the compound `C=CCN1CCC23c4c5ccc(O)c4O[C@H]2C(=O)CC[C@@]3(O)C1C5` (some centres undefined), the Potency result in assay [1], in assay [2], in [3], in assay [4], in [5] and in assay [6] was “inactive” throughout. The Potency result in assay [7], in [8], in assay [9] and in [10] was “inactive” each time.

`[O]=[Cd]`: the Potency result in assay [1], in [2], in [3], in [4], in assay [5] and in assay [6] was “inactive” in each case. The Potency result in assay [7], in assay [8], in [9] and in [10] was “inactive” each time.

For the compound `NCC(O)c1cccc(O)c1` (centres undefined), the Potency entry in assay [1], in assay [2], in [3], in assay [4], in assay [5] and in assay [6] was “inactive” each time. In addition, the Potency entry in assay [7], in assay [8], in assay [9] and in [10] was “inactive” each time.

On to `CCCC(C)C1(CC)C(=O)NC(=O)NC1=O` (centres undefined), for which the Potency entry in assay [1], in assay [2], in assay [3], in [4], in assay [5] and in [6] was “inactive” throughout. In addition, the Potency result in [7], in [8], in [9] and in assay [10] was “inactive” each time.

Consider `C[N+]1(C)CCCCC1COC(=O)C(O)(c1ccccc1)c1ccccc1` (centres undefined), for which the Potency result in [1], in [2], in assay [3], in [4], in [5] and in assay [6] was “inactive” throughout. Also, the Potency result in assay [7], in assay [8], in assay [9] and in assay [10] was “inactive” throughout.

Regarding `O=C1CN(O)C(c2ccccc2)=c2cc(Cl)ccc2=N1`, the Potency result in assay [1], in assay [2], in assay [3], in [4], in [5] and in assay [6] was “inactive” throughout. Moreover, the Potency result in assay [7], in assay [8], in assay [9] and in [10] was “inactive” in each case.

Turning to `ClC=C(Cl)Cl`, the Potency result in assay [1], in assay [2], in assay [3], in assay [4], in assay [5] and in assay [6] was “inactive” each time. Besides, the Potency entry in [7], in assay [8], in assay [9] and in [10] was “inactive” in each case.
